Key:
Assay in all cases: DAPPL (digital affinity profiling via proximity ligation, sequencing); 10 mM Tris-HCl pH 7.5, 50 mM NaCl, 1 mM DTT, 4% glycerol, room temperature, 30 min; GST-TFs on glutathione beads, 16-mer random dsDNA library, 0.1% formaldehyde crosslink after washing; high values mean tight binding
Conditions in all cases: protein: recombinant; tags: N-terminal GST; dsDNA, one strand shown
FLI1 = biological target: T1, FLI1 (Homo sapiens, UniProt Q01543 1-452)
T1 sequence: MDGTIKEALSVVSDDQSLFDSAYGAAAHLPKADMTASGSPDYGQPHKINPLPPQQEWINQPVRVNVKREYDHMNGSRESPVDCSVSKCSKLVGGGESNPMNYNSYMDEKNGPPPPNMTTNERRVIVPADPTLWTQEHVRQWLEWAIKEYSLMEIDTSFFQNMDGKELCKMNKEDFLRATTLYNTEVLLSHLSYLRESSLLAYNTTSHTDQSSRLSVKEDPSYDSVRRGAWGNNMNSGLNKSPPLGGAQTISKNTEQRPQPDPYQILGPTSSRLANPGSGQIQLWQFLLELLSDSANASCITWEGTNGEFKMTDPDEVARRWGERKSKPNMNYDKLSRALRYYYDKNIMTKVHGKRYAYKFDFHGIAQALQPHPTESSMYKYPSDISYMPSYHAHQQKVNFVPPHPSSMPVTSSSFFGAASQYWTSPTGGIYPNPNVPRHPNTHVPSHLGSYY
How it was run: (§1)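 The binding signal reported is, for every hexamer, its read frequency for a factor over its read frequency for the tag-only sample. Reads came from pools of yeast-expressed, GST-fused human transcription factors on glutathione beads, barcoded with DNA and mixed with that sample, which were incubated with 200 nmole of a random double-stranded 16-mer DNA library in Tris/NaCl/DTT/glycerol buffer at room temperature for 30 min. After washing, the pools were crosslinked with 0.1% formaldehyde, proximity-ligated with BsaI/T4 ligase for 1 h at 37 °C, PCR-amplified and sequenced on an Illumina NextSeq500.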

ELK1 = biological target: T2, ELK1 (Homo sapiens, UniProt P19419 1-428)
T2 sequence: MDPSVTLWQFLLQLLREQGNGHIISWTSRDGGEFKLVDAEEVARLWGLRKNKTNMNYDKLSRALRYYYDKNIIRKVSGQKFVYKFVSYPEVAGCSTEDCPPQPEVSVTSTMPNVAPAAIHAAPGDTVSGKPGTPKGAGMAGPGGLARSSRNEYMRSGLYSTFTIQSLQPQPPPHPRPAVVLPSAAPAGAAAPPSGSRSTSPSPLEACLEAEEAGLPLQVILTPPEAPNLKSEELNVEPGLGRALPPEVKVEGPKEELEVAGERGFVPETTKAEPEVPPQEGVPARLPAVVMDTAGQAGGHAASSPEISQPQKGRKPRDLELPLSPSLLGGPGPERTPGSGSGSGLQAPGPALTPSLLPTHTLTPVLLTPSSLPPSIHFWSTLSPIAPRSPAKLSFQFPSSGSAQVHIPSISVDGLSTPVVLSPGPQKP
How it was run: as §1

GABPA = biological target: T3, GABPA (Homo sapiens, UniProt Q06546 1-454)
T3 sequence: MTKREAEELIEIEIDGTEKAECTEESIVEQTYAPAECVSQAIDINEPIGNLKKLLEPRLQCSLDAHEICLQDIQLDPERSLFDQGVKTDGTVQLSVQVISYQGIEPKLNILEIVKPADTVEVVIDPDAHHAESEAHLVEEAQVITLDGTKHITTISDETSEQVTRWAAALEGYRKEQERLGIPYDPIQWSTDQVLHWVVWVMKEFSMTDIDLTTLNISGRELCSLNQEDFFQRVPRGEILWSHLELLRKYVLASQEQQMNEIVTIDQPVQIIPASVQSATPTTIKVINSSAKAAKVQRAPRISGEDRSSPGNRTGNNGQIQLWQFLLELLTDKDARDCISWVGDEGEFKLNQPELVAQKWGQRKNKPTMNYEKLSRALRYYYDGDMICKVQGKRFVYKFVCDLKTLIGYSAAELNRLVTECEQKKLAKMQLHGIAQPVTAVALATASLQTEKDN
How it was run: as §1

ERG = biological target: T4, ERG (Homo sapiens, UniProt P11308 1-479)
T4 sequence: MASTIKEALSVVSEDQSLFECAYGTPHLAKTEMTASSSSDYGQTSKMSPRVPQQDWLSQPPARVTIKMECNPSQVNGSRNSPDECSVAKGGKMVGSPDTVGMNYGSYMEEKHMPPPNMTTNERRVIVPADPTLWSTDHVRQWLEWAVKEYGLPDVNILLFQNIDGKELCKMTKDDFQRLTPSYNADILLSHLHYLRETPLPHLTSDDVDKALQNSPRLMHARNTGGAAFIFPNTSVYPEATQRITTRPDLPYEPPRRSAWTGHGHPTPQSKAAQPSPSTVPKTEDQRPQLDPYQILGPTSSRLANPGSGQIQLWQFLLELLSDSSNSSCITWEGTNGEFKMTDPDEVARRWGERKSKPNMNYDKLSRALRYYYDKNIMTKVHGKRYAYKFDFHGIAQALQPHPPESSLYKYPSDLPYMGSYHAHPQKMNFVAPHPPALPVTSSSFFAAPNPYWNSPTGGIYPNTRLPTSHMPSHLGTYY
How it was run: as §1

ELF1 = ELF1 (Homo sapiens, UniProt P32519 1-619)
How it was run: as §1

EHF = biological target: T5, EHF (Homo sapiens, UniProt Q9NZC4 1-300)
T5 sequence: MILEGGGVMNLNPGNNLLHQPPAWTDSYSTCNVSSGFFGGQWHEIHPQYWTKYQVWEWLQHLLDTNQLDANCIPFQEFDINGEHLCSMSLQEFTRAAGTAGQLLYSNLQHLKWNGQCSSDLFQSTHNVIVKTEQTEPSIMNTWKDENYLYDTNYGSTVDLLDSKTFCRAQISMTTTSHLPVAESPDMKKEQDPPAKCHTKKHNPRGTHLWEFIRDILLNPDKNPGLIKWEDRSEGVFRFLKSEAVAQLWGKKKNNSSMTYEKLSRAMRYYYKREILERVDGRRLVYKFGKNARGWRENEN
How it was run: as §1

SPI1 = SPI1 (Homo sapiens, UniProt P17947 1-270)
How it was run: as §1

SPIB = SPIB (Homo sapiens, UniProt Q01892 1-262)
How it was run: as §1

ELK3 = biological target: T6, ELK3 (Homo sapiens, UniProt P41970 1-407)
T6 sequence: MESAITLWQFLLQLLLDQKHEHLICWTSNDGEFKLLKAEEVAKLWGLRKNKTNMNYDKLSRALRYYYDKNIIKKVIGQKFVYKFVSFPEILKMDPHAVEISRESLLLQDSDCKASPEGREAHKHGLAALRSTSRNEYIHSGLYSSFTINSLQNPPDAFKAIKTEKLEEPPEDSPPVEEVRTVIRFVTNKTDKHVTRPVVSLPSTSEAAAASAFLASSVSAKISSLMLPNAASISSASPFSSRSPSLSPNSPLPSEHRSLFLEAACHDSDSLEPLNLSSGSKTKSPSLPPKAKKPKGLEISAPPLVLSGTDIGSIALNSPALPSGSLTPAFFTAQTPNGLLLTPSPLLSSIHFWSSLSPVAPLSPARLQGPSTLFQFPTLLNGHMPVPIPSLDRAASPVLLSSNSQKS
How it was run: as §1

SPIB, sequence (Q01892 whole entry): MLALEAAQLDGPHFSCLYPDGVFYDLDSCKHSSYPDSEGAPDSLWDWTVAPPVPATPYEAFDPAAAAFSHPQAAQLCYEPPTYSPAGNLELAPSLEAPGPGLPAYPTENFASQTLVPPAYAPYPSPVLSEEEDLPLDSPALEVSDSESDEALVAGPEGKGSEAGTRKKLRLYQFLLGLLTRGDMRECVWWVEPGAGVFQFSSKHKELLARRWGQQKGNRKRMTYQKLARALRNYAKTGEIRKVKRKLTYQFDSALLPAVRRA
ELF1, sequence (P32519 whole entry): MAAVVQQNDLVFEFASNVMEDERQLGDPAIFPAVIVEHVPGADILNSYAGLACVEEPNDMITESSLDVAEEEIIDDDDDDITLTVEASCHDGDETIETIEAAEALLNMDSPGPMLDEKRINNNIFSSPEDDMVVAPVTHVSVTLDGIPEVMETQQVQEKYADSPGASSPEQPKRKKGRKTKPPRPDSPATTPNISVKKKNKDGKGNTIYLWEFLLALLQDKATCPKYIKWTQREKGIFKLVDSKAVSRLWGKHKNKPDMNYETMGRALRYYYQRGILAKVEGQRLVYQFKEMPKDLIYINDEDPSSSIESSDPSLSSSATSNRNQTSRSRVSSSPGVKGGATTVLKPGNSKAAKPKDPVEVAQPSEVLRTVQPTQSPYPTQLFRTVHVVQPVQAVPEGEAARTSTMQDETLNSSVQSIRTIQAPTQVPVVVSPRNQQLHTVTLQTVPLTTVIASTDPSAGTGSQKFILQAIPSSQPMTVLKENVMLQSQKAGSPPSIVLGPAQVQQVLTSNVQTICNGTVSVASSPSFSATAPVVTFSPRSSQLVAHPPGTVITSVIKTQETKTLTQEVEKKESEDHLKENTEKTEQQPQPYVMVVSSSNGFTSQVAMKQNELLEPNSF

Sequence	binding signal (FLI1)	binding signal (ELK1)	binding signal (GABPA)	binding signal (ERG)	binding signal (ELF1)	binding signal (EHF)	binding signal (SPI1)	binding signal (SPIB)	binding signal (ELK3)
CTACCG	1.44 fold enrichment (6-mer frequency, TF over GST control)	1.71 fold enrichment (6-mer frequency, TF over GST control)	1.58 fold enrichment (6-mer frequency, TF over GST control)	1.5 fold enrichment (6-mer frequency, TF over GST control)	1.64 fold enrichment (6-mer frequency, TF over GST control)	1.55 fold enrichment (6-mer frequency, TF over GST control)	1.52 fold enrichment (6-mer frequency, TF over GST control)	1.73 fold enrichment (6-mer frequency, TF over GST control)	1.57 fold enrichment (6-mer frequency, TF over GST control)
ATCCTC	1.48 fold enrichment (6-mer frequency, TF over GST control)	1.47 fold enrichment (6-mer frequency, TF over GST control)	1.55 fold enrichment (6-mer frequency, TF over GST control)	1.52 fold enrichment (6-mer frequency, TF over GST control)	1.48 fold enrichment (6-mer frequency, TF over GST control)	1.39 fold enrichment (6-mer frequency, TF over GST control)	1.51 fold enrichment (6-mer frequency, TF over GST control)	1.41 fold enrichment (6-mer frequency, TF over GST control)	1.36 fold enrichment (6-mer frequency, TF over GST control)
TTCCGA	1.64 fold enrichment (6-mer frequency, TF over GST control)	1.62 fold enrichment (6-mer frequency, TF over GST control)	1.43 fold enrichment (6-mer frequency, TF over GST control)	1.66 fold enrichment (6-mer frequency, TF over GST control)	1.44 fold enrichment (6-mer frequency, TF over GST control)	1.71 fold enrichment (6-mer frequency, TF over GST control)	1.62 fold enrichment (6-mer frequency, TF over GST control)	1.44 fold enrichment (6-mer frequency, TF over GST control)	1.68 fold enrichment (6-mer frequency, TF over GST control)
TATTGA	1.1 fold enrichment (6-mer frequency, TF over GST control)	1.16 fold enrichment (6-mer frequency, TF over GST control)	1.09 fold enrichment (6-mer frequency, TF over GST control)	1.13 fold enrichment (6-mer frequency, TF over GST control)	1.18 fold enrichment (6-mer frequency, TF over GST control)	1.15 fold enrichment (6-mer frequency, TF over GST control)	1.05 fold enrichment (6-mer frequency, TF over GST control)	1.11 fold enrichment (6-mer frequency, TF over GST control)	1.01 fold enrichment (6-mer frequency, TF over GST control)
AGCTTA	1.06 fold enrichment (6-mer frequency, TF over GST control)	1.12 fold enrichment (6-mer frequency, TF over GST control)	1.12 fold enrichment (6-mer frequency, TF over GST control)	1.13 fold enrichment (6-mer frequency, TF over GST control)	1.11 fold enrichment (6-mer frequency, TF over GST control)	1.1 fold enrichment (6-mer frequency, TF over GST control)	1.14 fold enrichment (6-mer frequency, TF over GST control)	1.21 fold enrichment (6-mer frequency, TF over GST control)	1.11 fold enrichment (6-mer frequency, TF over GST control)
CTCTTG	1.4 fold enrichment (6-mer frequency, TF over GST control)	1.33 fold enrichment (6-mer frequency, TF over GST control)	1.41 fold enrichment (6-mer frequency, TF over GST control)	1.29 fold enrichment (6-mer frequency, TF over GST control)	1.36 fold enrichment (6-mer frequency, TF over GST control)	1.3 fold enrichment (6-mer frequency, TF over GST control)	1.3 fold enrichment (6-mer frequency, TF over GST control)	1.43 fold enrichment (6-mer frequency, TF over GST control)	1.53 fold enrichment (6-mer frequency, TF over GST control)
AATGAT	1.08 fold enrichment (6-mer frequency, TF over GST control)	1.22 fold enrichment (6-mer frequency, TF over GST control)	1.15 fold enrichment (6-mer frequency, TF over GST control)	1.14 fold enrichment (6-mer frequency, TF over GST control)	1.19 fold enrichment (6-mer frequency, TF over GST control)	1.2 fold enrichment (6-mer frequency, TF over GST control)	1.16 fold enrichment (6-mer frequency, TF over GST control)	1.12 fold enrichment (6-mer frequency, TF over GST control)	1.19 fold enrichment (6-mer frequency, TF over GST control)
TGGTTT	1.6 fold enrichment (6-mer frequency, TF over GST control)	1.44 fold enrichment (6-mer frequency, TF over GST control)	1.55 fold enrichment (6-mer frequency, TF over GST control)	1.51 fold enrichment (6-mer frequency, TF over GST control)	1.58 fold enrichment (6-mer frequency, TF over GST control)	1.48 fold enrichment (6-mer frequency, TF over GST control)	1.66 fold enrichment (6-mer frequency, TF over GST control)	1.43 fold enrichment (6-mer frequency, TF over GST control)	1.6 fold enrichment (6-mer frequency, TF over GST control)

Source: publication PMC7862700, “An all-to-all approach to the identification of sequence-specific readers for epigenetic DNA modifications on cytosine”
